# According to article PMC7862700, “An all-to-all approach to the identification of sequence-specific readers for epigenetic DNA modifications on cytosine”:
# Key:
# Test in all cases: DAPPL (digital affinity profiling via proximity ligation, sequencing); 10 mM Tris-HCl pH 7.5, 50 mM NaCl, 1 mM DTT, 4% glycerol, room temperature, 30 min; GST-TFs on glutathione beads, 16-mer random dsDNA library, 0.1% formaldehyde crosslink after washing; high values mean tight binding
# FEV = target: T1, FEV (Homo sapiens, UniProt Q99581 1-238); conditions: protein: recombinant; tags: N-terminal GST; dsDNA, one strand shown
# T1 sequence: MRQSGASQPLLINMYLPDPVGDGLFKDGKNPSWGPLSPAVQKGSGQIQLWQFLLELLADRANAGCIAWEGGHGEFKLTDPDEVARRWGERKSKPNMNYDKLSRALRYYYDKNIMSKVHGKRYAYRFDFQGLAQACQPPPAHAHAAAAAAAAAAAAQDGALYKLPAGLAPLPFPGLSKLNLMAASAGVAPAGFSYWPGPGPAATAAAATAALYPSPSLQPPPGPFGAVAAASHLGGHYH
# How it was run: (§1)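 Sequencing on an Illumina NextSeq500 followed washing, crosslinking with 0.1% formaldehyde, proximity ligation (BsaI/T4 ligase, 1 h, 37 °C) and PCR amplification of pools that had been incubated for 30 min at room temperature with 200 nmole of a random double-stranded 16-mer DNA library in Tris/NaCl/DTT/glycerol buffer. Each pool held DNA-barcoded human transcription factors, expressed in yeast as GST fusions and captured on glutathione beads, plus a tag-only sample. Binding signal is a hexamer's read frequency for a factor divided by its frequency in the tag-only sample.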
# ETV5 = ETV5 (Homo sapiens, UniProt P41161 1-510); conditions: protein: recombinant; tags: N-terminal GST; dsDNA, one strand shown
# How it was run: as §1
# HSF1 = HSF1 (Homo sapiens, UniProt Q00613 1-529); conditions: protein: recombinant; tags: N-terminal GST; chain copies: 3; dsDNA, one strand shown
# How it was run: as §1
# SPIC = target: T2, SPIC (Homo sapiens, UniProt Q8N5J4 1-248); conditions: protein: recombinant; tags: N-terminal GST; dsDNA, one strand shown
# T2 sequence: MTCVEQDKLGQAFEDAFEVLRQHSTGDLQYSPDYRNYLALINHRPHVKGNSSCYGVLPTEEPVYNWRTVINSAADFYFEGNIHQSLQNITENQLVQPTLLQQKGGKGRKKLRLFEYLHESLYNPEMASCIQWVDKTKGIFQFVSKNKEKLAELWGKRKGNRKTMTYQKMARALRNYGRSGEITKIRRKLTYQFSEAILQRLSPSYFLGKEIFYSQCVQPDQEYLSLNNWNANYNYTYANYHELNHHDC
# How it was run: as §1
# ELF4 = ELF4 (Homo sapiens, UniProt Q99607 1-663); conditions: protein: recombinant; tags: N-terminal GST; dsDNA, one strand shown
# How it was run: as §1
# ELK4 = target: T3, ELK4 (Homo sapiens, UniProt P28324-2 1-405); conditions: protein: recombinant; tags: N-terminal GST; dsDNA, one strand shown
# T3 sequence: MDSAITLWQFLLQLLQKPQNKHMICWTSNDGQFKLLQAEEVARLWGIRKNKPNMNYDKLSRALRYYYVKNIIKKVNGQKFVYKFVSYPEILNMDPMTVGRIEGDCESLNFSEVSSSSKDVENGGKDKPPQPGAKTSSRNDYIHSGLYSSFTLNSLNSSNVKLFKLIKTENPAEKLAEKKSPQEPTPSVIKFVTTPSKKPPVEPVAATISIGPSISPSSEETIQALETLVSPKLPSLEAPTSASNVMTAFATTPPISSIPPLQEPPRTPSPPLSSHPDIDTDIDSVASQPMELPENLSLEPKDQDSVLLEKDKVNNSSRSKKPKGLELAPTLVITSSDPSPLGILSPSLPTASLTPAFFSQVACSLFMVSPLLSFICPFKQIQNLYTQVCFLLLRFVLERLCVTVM
# How it was run: as §1
# ETV2 = target: T4, ETV2 (Homo sapiens, UniProt O00321 1-342); conditions: protein: recombinant; tags: N-terminal GST; dsDNA, one strand shown
# T4 sequence: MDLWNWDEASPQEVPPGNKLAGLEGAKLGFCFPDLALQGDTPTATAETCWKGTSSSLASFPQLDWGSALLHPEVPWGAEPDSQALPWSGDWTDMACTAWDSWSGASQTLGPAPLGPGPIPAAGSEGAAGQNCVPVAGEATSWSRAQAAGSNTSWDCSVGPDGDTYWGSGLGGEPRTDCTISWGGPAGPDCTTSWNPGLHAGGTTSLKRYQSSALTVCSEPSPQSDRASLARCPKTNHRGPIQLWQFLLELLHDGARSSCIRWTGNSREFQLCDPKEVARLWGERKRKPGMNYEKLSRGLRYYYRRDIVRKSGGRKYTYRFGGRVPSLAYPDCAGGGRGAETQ
# How it was run: as §1
# ELF3 = target: T5, ELF3 (Homo sapiens, UniProt P78545 1-371); conditions: protein: recombinant; tags: N-terminal GST; dsDNA, one strand shown
# T5 sequence: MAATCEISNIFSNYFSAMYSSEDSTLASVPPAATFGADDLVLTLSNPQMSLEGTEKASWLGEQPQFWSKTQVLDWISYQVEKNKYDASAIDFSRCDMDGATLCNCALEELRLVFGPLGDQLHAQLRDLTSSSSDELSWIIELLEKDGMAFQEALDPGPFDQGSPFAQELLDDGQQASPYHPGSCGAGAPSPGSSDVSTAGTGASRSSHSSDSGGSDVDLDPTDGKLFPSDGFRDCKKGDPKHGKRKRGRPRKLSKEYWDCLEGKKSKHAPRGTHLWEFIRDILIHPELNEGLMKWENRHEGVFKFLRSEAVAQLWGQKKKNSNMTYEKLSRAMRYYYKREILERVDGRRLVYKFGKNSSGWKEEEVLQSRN
# How it was run: as §1
# CRX = CRX (Homo sapiens, UniProt O43186 1-299); conditions: protein: recombinant; tags: N-terminal GST; dsDNA, one strand shown
# How it was run: as §1
# ETV1 = ETV1 (Homo sapiens, UniProt P50549 1-477); conditions: protein: recombinant; tags: N-terminal GST; dsDNA, one strand shown
# How it was run: as §1
# ERF = target: T6, ERF (Homo sapiens, UniProt P50548 1-548); conditions: protein: recombinant; tags: N-terminal GST; dsDNA, one strand shown
# T6 sequence: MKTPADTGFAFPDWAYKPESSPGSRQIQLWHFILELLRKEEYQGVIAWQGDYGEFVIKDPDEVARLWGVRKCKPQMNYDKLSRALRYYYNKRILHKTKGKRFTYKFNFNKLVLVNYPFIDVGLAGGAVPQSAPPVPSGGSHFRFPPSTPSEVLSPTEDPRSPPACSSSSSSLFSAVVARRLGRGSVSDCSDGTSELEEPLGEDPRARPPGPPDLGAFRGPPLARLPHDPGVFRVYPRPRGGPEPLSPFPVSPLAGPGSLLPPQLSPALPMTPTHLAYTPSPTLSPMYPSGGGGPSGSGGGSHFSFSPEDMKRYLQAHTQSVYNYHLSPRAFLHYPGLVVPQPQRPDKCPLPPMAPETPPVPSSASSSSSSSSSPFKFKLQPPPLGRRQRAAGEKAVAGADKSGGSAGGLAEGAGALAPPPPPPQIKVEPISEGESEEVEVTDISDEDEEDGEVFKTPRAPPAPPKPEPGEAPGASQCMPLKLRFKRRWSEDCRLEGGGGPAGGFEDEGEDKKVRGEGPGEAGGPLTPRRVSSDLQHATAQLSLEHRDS
# How it was run: as §1
# ETV3L = target: T7, ETV3L (Homo sapiens, UniProt Q6ZN32 1-361); conditions: protein: recombinant; tags: N-terminal GST; dsDNA, one strand shown
# T7 sequence: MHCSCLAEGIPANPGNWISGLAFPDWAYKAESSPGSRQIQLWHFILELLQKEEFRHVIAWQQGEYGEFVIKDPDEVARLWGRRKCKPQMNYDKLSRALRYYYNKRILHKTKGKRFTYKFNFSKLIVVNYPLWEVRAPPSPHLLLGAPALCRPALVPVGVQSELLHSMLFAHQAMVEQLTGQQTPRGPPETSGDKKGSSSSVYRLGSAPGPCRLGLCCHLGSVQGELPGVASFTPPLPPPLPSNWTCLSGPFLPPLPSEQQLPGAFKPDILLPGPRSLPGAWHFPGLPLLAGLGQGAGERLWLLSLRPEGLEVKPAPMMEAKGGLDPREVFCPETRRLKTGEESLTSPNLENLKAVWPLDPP
# How it was run: as §1
# ETS2 = target: T8, ETS2 (Homo sapiens, UniProt P15036 1-469); conditions: protein: recombinant; tags: N-terminal GST; dsDNA, one strand shown
# T8 sequence: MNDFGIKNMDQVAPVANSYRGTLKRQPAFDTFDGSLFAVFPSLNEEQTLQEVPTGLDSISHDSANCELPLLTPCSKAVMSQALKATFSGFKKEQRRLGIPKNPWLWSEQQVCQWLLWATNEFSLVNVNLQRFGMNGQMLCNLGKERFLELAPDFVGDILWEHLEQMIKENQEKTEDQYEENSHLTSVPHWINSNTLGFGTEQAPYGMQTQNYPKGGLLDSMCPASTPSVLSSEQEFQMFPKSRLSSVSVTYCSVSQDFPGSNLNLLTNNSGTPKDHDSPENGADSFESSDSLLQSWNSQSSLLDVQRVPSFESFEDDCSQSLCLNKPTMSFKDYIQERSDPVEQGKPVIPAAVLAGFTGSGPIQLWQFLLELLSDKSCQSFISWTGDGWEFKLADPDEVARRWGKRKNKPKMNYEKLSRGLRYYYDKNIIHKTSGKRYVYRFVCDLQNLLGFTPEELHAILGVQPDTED
# How it was run: as §1
# SPDEF = target: T9, SPDEF (Homo sapiens, UniProt O95238 1-335); conditions: protein: recombinant; tags: N-terminal GST; dsDNA, one strand shown
# T9 sequence: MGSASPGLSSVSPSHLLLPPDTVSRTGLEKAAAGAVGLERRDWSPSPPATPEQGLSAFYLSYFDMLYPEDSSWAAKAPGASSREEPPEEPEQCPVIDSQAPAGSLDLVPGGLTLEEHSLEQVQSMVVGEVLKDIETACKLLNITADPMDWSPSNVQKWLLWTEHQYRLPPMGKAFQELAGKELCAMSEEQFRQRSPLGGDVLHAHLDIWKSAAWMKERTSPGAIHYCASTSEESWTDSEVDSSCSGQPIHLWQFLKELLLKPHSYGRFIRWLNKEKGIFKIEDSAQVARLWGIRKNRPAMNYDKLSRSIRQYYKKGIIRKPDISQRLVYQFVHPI
# How it was run: as §1
# ETV7 = target: T10, ETV7 (Homo sapiens, UniProt Q9Y603 1-341); conditions: protein: recombinant; tags: N-terminal GST; dsDNA, one strand shown
# T10 sequence: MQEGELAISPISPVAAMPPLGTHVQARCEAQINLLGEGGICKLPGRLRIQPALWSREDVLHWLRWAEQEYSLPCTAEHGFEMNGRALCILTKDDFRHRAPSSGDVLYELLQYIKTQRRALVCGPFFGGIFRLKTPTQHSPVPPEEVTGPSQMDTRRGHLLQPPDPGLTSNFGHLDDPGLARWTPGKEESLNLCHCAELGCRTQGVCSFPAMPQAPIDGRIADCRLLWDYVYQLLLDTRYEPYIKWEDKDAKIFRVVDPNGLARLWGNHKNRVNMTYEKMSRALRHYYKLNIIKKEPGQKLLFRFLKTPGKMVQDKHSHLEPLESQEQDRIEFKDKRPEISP
# How it was run: as §1
# ELF5 = target: T11, ELF5 (Homo sapiens, UniProt Q9UKW6-2 1-255); conditions: protein: recombinant; tags: N-terminal GST; dsDNA, one strand shown
# T11 sequence: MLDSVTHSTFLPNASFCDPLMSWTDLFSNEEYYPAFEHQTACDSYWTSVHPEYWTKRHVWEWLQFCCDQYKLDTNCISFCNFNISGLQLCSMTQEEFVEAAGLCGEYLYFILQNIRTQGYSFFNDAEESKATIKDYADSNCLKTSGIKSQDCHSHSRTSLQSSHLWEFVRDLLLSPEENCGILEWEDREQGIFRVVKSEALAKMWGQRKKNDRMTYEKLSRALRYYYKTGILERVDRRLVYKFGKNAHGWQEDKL
# How it was run: as §1
# ETV3 = target: T12, ETV3 (Homo sapiens, UniProt P41162-2 1-143); conditions: protein: recombinant; tags: N-terminal GST; dsDNA, one strand shown
# T12 sequence: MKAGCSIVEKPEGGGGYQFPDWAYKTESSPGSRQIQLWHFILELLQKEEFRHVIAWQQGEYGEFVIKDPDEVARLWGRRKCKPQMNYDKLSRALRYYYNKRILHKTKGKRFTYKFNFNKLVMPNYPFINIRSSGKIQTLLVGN
# How it was run: as §1
# ETV6 = ETV6 (Homo sapiens, UniProt P41212 1-452); conditions: protein: recombinant; tags: N-terminal GST; dsDNA, one strand shown
# How it was run: as §1
# Sequence of ETV5 (P41161 whole entry): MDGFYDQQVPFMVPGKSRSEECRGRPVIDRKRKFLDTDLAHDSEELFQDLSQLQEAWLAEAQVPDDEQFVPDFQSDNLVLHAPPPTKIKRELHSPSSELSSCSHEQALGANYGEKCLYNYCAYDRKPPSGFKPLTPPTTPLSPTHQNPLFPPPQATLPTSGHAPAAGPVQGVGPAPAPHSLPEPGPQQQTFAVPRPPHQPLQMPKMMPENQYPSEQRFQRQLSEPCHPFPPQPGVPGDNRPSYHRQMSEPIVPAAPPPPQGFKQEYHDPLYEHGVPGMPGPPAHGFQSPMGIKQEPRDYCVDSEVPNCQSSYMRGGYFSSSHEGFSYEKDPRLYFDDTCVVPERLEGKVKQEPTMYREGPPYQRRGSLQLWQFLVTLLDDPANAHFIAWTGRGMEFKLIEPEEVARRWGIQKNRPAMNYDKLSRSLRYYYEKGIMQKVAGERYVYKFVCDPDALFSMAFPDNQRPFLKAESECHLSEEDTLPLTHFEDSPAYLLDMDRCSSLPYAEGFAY
# Sequence of CRX (O43186 whole entry): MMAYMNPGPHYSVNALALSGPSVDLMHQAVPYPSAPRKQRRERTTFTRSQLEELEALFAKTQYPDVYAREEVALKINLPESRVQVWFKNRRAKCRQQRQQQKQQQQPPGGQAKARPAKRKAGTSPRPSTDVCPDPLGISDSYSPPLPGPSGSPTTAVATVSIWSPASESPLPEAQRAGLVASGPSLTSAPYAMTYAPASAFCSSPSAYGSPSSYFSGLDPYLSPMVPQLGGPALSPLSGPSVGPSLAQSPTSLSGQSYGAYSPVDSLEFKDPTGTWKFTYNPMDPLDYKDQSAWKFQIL
# Sequence of HSF1 (Q00613 whole entry): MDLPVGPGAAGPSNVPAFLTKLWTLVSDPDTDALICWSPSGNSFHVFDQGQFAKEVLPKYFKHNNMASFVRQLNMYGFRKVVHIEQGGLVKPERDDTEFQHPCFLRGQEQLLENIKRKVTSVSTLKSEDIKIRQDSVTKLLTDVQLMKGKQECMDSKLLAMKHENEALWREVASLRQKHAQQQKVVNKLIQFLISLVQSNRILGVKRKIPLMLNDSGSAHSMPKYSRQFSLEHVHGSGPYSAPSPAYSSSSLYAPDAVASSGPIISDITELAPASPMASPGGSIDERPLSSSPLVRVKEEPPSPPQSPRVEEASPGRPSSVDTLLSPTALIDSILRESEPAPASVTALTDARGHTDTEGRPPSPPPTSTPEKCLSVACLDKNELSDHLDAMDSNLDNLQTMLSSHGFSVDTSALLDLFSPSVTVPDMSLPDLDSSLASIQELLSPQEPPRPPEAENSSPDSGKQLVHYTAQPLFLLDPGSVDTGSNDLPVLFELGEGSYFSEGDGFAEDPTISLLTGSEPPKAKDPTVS
# Sequence of ETV1 (P50549 whole entry): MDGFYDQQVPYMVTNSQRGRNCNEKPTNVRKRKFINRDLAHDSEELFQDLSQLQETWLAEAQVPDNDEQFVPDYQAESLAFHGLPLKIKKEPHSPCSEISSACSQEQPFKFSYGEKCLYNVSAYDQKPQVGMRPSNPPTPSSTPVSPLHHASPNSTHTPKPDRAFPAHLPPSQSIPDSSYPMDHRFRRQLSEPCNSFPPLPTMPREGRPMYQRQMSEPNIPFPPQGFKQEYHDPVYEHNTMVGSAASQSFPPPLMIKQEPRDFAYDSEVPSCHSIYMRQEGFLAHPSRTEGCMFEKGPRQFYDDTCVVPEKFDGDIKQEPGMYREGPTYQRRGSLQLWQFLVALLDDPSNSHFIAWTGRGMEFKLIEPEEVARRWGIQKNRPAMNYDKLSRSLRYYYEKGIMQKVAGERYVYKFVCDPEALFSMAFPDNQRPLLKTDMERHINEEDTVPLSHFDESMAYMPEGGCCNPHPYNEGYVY
# Sequence of ETV6 (P41212 whole entry): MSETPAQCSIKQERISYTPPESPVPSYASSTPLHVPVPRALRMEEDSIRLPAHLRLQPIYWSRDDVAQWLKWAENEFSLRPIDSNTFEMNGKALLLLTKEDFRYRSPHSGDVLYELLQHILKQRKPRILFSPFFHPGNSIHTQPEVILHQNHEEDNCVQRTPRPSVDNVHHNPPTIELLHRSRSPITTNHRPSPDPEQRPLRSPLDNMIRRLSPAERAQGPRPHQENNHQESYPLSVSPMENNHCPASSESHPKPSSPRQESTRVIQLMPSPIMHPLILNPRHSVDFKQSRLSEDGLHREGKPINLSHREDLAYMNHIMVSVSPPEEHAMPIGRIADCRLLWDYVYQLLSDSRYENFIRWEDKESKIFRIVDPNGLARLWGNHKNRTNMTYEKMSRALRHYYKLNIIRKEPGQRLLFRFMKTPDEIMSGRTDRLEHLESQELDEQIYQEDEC
# Sequence of ELF4 (Q99607 whole entry): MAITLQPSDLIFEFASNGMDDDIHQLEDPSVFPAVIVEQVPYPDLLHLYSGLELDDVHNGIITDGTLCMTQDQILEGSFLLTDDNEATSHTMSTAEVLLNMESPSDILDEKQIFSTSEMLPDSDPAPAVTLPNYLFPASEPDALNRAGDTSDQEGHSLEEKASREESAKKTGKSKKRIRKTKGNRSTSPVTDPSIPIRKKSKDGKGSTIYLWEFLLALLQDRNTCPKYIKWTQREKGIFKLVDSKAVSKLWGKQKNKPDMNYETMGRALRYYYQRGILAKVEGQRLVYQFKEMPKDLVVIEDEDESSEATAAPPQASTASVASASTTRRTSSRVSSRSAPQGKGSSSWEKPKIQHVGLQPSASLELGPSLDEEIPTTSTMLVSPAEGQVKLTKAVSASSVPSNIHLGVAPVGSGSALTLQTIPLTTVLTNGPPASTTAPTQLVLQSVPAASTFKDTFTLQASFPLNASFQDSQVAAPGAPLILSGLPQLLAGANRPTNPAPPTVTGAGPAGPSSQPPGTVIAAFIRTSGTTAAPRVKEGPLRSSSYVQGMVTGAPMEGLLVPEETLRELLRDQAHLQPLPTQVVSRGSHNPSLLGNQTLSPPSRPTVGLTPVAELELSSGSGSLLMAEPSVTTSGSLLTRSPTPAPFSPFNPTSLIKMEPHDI
sequence,measurement,setting,value
TCCCAC,binding signal,FEV,"1.38 fold enrichment (6-mer frequency, TF over GST control)"
same,binding signal,ETV5,"1.37 fold enrichment (6-mer frequency, TF over GST control)"
same,binding signal,HSF1,"1.17 fold enrichment (6-mer frequency, TF over GST control)"
same,binding signal,SPIC,"1.17 fold enrichment (6-mer frequency, TF over GST control)"
same,binding signal,ELF4,"1.34 fold enrichment (6-mer frequency, TF over GST control)"
same,binding signal,ELK4,"1.34 fold enrichment (6-mer frequency, TF over GST control)"
same,binding signal,ETV2,"1.12 fold enrichment (6-mer frequency, TF over GST control)"
same,binding signal,ELF3,"1.46 fold enrichment (6-mer frequency, TF over GST control)"
same,binding signal,CRX,"1.34 fold enrichment (6-mer frequency, TF over GST control)"
same,binding signal,ETV1,"1.34 fold enrichment (6-mer frequency, TF over GST control)"
same,binding signal,ERF,"1.5 fold enrichment (6-mer frequency, TF over GST control)"
same,binding signal,ETV3L,"1.31 fold enrichment (6-mer frequency, TF over GST control)"
same,binding signal,ETS2,"1.23 fold enrichment (6-mer frequency, TF over GST control)"
same,binding signal,SPDEF,"1.33 fold enrichment (6-mer frequency, TF over GST control)"
same,binding signal,ETV7,"1.41 fold enrichment (6-mer frequency, TF over GST control)"
same,binding signal,ELF5,"1.47 fold enrichment (6-mer frequency, TF over GST control)"
same,binding signal,ETV3,"1.24 fold enrichment (6-mer frequency, TF over GST control)"
same,binding signal,ETV6,"1.4 fold enrichment (6-mer frequency, TF over GST control)"
